molecular target: NT5C3L; test: pooled miR-30 sensor sort-seq; sequence = guide strand; conditions: shRNA
Further: reference of the scale not given here.

Sequence | sensor-assay potency score (higher = more potent)
TTGTGTGCTTTGGTCCACCATT | -1.32
TTGCATTGGACTCTCTAACCAC | -0.0742
TATCTGAAACTTCTGAATCTTC | -0.418
TGGAACACTTTCATCTGTCGGA | -0.0202
TAGAGCACTGACATGCTGTGGT | 0.517

molecular target: NTHL1; test: as above; conditions: shRNA

Sequence | sensor-assay potency score (higher = more potent)
TTCTGTGCACATGCGTGTCCAC | -0.487
TTTTTGTTCCTCATGGCACGGA | 0.281
TCATCTGTCTGCAGGATGCTGT | -0.751
TATTTCACCTTGCTCCTCCAGA | -0.193
TAGATGAGCTTGCCCAGCGTGG | -1.11
TTGATGTATTTCACCTTGCTCC | -0.737
TTCTTGGTCCACCTCAGCCTGT | -1.58
TTTTCCTCGCTTCTGCTGCAGC | -0.814
ATGTATTTCACCTTGCTCCTCC | 0.0621
TTGGTTGCCTTCTTGGTCCACC | -0.633
ATCAGTGACAGCAGCACCTGGT | -0.43
TTGACCAGCTGTTGCTGCCAGT | -1.05
